According to ChEMBL document CHEMBL1157539, “Thousands of chemical starting points for antimalarial lead identification” (Nature, 2010):

Each compound was assayed on Plasmodium falciparum (assay: GSK_TCMDC: Inhibition of Plasmodium falciparum Dd2 in whole red blood cells, using parasite LDH activity as an index of growth. Test compounds present at 2uM).
Assay type: functional

| SMILES | Inhibition |
| --- | --- |
| COc1ccc(OC)c(Cc2c(C)nc3nc(N)nc(N)c3c2C)c1.Cl | 0% |
| COc1ccc2c(c1CCNCCCCNCCc1c(OC)ccc3c1CCCC3)CCCC2.CS(=O)(=O)O | 25% |
| CCCCCCOc1ccc2ccccc2c1CNCCCCCCNCc1c(OCCCCCC)ccc2ccccc12.CS(=O)(=O)O | 55% |
| CCC(C(C)C)n1ccc2c3c(N)nc(N)nc3ccc21 (stereo not given) | 95% |
| Cc1nc(C)c(-c2ccc(Oc3cccc(OC(F)(F)F)c3)cc2)c(O)c1Cl | 97% |
| CC(=O)Oc1c(Cl)c(C)nc(C)c1-c1ccc(Oc2ccc(OC(F)(F)F)cc2)cc1 | 98% |
| Cc1[nH]c(C)c(-c2ccc(Oc3ccc(Cl)cc3)cc2)c(=O)c1C | 95% |
| CC/N=C(/NCCCCCCN/C(=N/CC)NCc1ccccc1)NCc1ccccc1.I | 95% |
| COc1cccc2c(O)c(CNC3CCCCC3)ccc12.Cl | 98% |
| CCCc1cc2c3c(N)nc(N)nc3ccc2n1CC | 6% |
| COc1ccccc1-c1nc2c(ccc3nc(N)nc(N)c32)[nH]1 | 93% |
| Cc1nc(C)c(-c2cccc(Oc3ccc(Cl)cc3)c2)c(O)c1Br | 97% |
| CC(CO)(CO)NCc1cc2ccc3ccsc3c2c2ccccc12.CS(=O)(=O)O | 98% |
| Cc1[nH]c(C)c(-c2ccc(Oc3ccc(Cl)cc3)cc2)c(=O)c1Cl | 16% |
| Nc1nc(N)c2c(ccc3c2ccn3Cc2cccc(F)c2)n1 | 99% |
| COc1ccc(Cc2c(Cl)nc3nc(N)nc(N)c3c2C)c(OC)c1OC | 0% |
| Cc1[nH]c(C)c(-c2ccc(Oc3ccccc3)cc2)c(=O)c1Br | 97% |
| Cc1nc(N)nc(N)c1-c1cc(Cl)c(Cl)c(Cl)c1 | 0% |
| CC(C)n1c(C(C)(C)C)cc2c3c(N)nc(N)nc3ccc21 | 99% |
| CC1CCN(Cc2c(O)ccc3c(CN4CCC(C)CC4)c(O)ccc23)CC1.Cl | 86% |

| SMILES | Inhibition |
| --- | --- |
| Nc1nc(N)c2c(ccc3c2cnn3Cc2cccnc2)n1 | 96% |
| Nc1nc(Cc2ccc(Cl)cc2)nc(Cc2ccc(Cl)cc2)n1 | 0% |
| Cl.c1ccc2c(NCCOCCNc3c4ccccc4nc4ccccc34)c3ccccc3nc2c1 | 0% |
| COc1cc(Cc2cnc(N)nc2N)cc(OCCCCC#N)c1OC | 0% |
| Nc1nc(N)c2cc(Cc3ccc([N+](=O)[O-])cc3)cnc2n1.O=S(=O)(O)O | 0% |
| Nc1nc(N)c2c(ccc3[nH]c(-c4ccccc4Cl)nc32)n1 | 100% |
| COc1ccc(OC)c(CC2c3ccc(Br)c(O)c3CCN2C)c1.Cl (stereo not given) | 97% |
| CCCc1cc(OC)c(CC2c3cc(O)c(Cl)cc3C(c3ccccc3)CN2C)cc1OC.Cl (stereo not given) | 100% |
| CCN(C)C(=O)n1ncc2c3c(N)nc(N)nc3ccc21 | 0% |
| CC(C)Cn1ccc2c3c(N)nc(N)nc3ccc21 | 96% |
| COc1cc(Cc2cnc(N)nc2N)cc(OCCCCc2ccc([N+](=O)[O-])cc2)c1OC | 4% |
| Cc1nc2nc(N)nc(N)c2c(C)c1Cc1ccc(N)cc1.Cl | 0% |
| N=C(NCC1CC1c1ccccc1)c1cccc(C(=N)NCC2CC2c2ccccc2)n1 (stereo not given) | 0% |
| CC(C)(C)c1ccc(-c2nnc(N)nc2N)cc1 | 0% |
| Cl.N=C(N)c1ccc(OCCCCCOc2ccc(C(=N)N)cc2)cc1 [PENTAMIDINE HYDROCHLORIDE] | 98% |
| CC(=NNc1nc2ccccc2s1)c1ccccn1.Cl | 47% |
| Cc1nc(C)c(-c2ccc(-c3ccc(F)cc3)cc2)c(O)c1Cl | 96% |
| Cl.N=C(N)c1ccc2[nH]c(-c3cc4cc(C(=N)N)ccc4o3)cc2c1 | 87% |
| Cl.O[C@@H](c1cc(C(F)(F)F)nc2c(C(F)(F)F)cccc12)[C@H]1CCCCN1 | 99% |
| Nc1nc(N)c2c(Sc3ccc(F)cc3)cccc2n1 | 0% |
